Assay outcomes: PubChem, National Center for Advancing Translational Sciences (NCATS)
Compounds with a hit are over-represented: about 10% of the library has one in this group of screens.
RORg inh: blocks mouse ROR gamma transcriptional activity. Drosophila S2 Gal4-RORgamma UAS-luciferase reporter, 20 h. Potency, µM (series often up to 53.6 µM), usual class: inhibitors. actives 5.4% (n = 310,000). AID 2551; note: nearly all actives have a fitted effect of over 60% in size
Target sequence (P51450 whole entry, looked up, the tested form may be a part): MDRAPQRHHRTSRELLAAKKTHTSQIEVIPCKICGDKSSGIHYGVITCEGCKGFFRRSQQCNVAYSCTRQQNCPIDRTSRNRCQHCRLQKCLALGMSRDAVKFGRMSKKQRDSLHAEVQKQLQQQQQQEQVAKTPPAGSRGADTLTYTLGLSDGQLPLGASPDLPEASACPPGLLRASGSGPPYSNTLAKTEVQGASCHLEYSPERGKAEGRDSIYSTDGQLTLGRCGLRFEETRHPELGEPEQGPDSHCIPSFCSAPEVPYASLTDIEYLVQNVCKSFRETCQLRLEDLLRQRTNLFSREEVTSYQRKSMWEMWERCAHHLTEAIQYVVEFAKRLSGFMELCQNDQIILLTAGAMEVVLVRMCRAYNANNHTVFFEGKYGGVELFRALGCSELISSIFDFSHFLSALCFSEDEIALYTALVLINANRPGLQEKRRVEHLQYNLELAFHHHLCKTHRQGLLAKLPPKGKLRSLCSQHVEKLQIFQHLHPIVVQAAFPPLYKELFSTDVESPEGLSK
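A Gal4/UAS one-hybrid system in insect cells: metallothionein-promoter Gal4–ROR gamma fusion plus Photinus luciferase reporter. Copper sulfate 700 uM final, 20 hr ambient incubation, luminescent detection after 10 min with reagent.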
VP16 counter: Gal4-VP16 reporter inhibition counter-screen. Drosophila S2 Gal4-VP16 UAS-luciferase, luminescence, 20 h. Potency, µM (top dose mostly 53.6 µM), hits mostly inhibitors. actives 3.5% (n = 310,000). AID 2546;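 note: Gal4-VP16 expression switched on by copper sulfate through the metallothionein promoter; nearly all actives have a fitted effect of over 50% in size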
MCF10A rereplic: DNA re-replication induction in MCF 10a cells | actives 2.9% (n = 350,000) | MCF 10A DNA re-replication, Hoechst nuclear intensity, 48 h | Potency, µM (series often up to 46.1 µM), most hits filed as activators; note: nearly all actives have a fitted effect of over 50% in size
KB-V1 cytotox: KB-V1 MDR subline cytotoxicity; KB-V1 MDR cells viability, CellTiter-Glo, 72 h; Potency, µM (highest dose often 46.1 µM), usual class: cytotoxic; actives 3.4% (n = 400,000); note: nearly all actives have a fitted effect of over 60% in size
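Cytotoxicity toward P-gp-expressing KB-V1 cells was determined as loss of CellTiter-Glo luminescence after 72 h at 37 degrees C. Compounds were tested in quantitative HTS format across a concentration range, with curves fitted to normalized data.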
KB-3-1 tox: KB-3-1 parental cell cytotoxicity. KB-3-1 viability, CellTiter-Glo ATP luminescence, 72 h. actives 1.4% (n = 400,000). AID 1347075. Potency, µM (series often up to 46.1 µM), actives largely listed as cytotoxic; note: nearly all actives have a fitted effect of over 60% in size
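Cytotoxicity measured as CellTiter-Glo luminescence after 72 h at 37 C. Compound titrations were pinned onto drug-naive KB-3-1 parental adenocarcinoma cells grown in DMEM with 10% FBS, and normalized data fitted to concentration-response curves.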
SW480 rerep: DNA re-replication induction in SW480 cells; actives 1.8% (n = 340,000); SW480 DNA re-replication, Hoechst DNA content imaging, 48 h; AID 624297; Potency, µM (series often up to 46.1 µM), usual class: activators; note: nearly all actives have a fitted effect of over 55% in size
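Cells (250 per well) received 23 nL compound or DMSO by pin tool and were kept 48 hr at 37 C, 5% CO2. Nuclei were then stained with Hoechst for 40 min and scanned for DNA content.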
Hits are given with their value; n = inactive; u = inconclusive; x = no result given; ! = not confirmed by another sample; [ ] = remark or other dose. Calls come from the whole dose curve; as a rule, active = well fitted curve in the direction sought with a large enough effect; inconclusive = small, poorly fitted or top-dose-only effect, or another doubt; inactive = no such curve, though single readings can be large; an effect the other way counts as inactive or inconclusive.

SMILES | RORg inh | VP16 counter | MCF10A rereplic | KB-V1 cytotox | KB-3-1 tox | SW480 rerep
Cc1cc(N2C(=O)C(O)=C(C(=O)c3cc4ccccc4o3)C2c2cccc(Br)c2)no1 (stereo not given) | u | u | 18µM | u | n | n
CCOC(=O)c1c(S(=O)(=O)NCC(=O)N2CCN(c3cccc(Cl)c3)CC2)c(C)n(C)c1C | x | x | x | n | n | x
CCOc1ccc(/C=N/NC(=O)c2csc(C)c2C)c(OCC)c1 | 12.6µM | n | n | n | n | u
CN1CCN(c2ccc(S(=O)(=O)N3CCCCC3)cc2NC(=O)c2ccc3ccccc3c2)CC1 | 11µM | 8.9µM | 23µM | 10µM | u | u
O=C(NCCNc1cc(Cl)ccc1[N+](=O)[O-])c1ccco1 | n | n | n | n | u | n
CCCCC[C@H](O)/C=C/C=C/C=C/[C@H](O)C/C=C\CCCC(=O)O | n | n | x | x | x | x
Cc1ccc(SCCNC(=S)Nc2ccc(C)c(C)c2)cc1 | 4.47µM | 8.91µM | 14.6µM | u | u | u
COc1cccc(/C=N/NC(=S)NC2CC3CCC2C3)c1OC (stereo not given) | 1.6µM | 2.8µM | n | n | n | n
COc1ccc(O)c(C=Nc2cc(NC(C)=O)c(Cl)cc2Cl)c1 | n | n | n | n | n | n
CCCNc1ccc(C(=O)OCC)cc1[N+](=O)[O-] | n | n | n | 13µM | 16µM | n
N#CCSc1nc2ccc(N3CCCCC3)cc2c(=O)n1Cc1ccccc1 | 3.55µM | u | 16.4µM | u | n | 20.6µM
COc1ccc(NC(=S)N/N=C/c2ccc(F)cc2)cc1OC | 0.63µM | 2.5µM | n | n | n | u
c1ccc(-c2nc(N3CCCCC3)nc3ccccc23)cc1 | n | n | u | n | n | u
COc1ccc(NC(=O)CC(C)S(=O)(=O)c2cc3c(cc2C)NC(=O)CO3)cc1OC (stereo not given) | x | x | x | n | n | x
O=C(Cn1c(=O)n(Cc2ccco2)c(=O)c2sc3ccccc3c21)Nc1ccc(F)cc1F | x | x | x | n | n | x
Cc1ccc(NC(=O)Cc2ccc3c(c2)CCCC3)cc1C | n | n | n | n | n | n
Cc1nn(C)c(C(=O)NNC(=S)NCc2ccco2)c1Cl | n | n | n | n | n | n
Cc1cccnc1NC(=O)c1ccc(OCC2CCCO2)cc1 (stereo not given) | x | x | n | n | n | n
CC1CCCCN1C(=O)Cn1c(SCC(=O)N(C)c2ccccc2)nc2ccccc21 (stereo not given) | x | x | x | n | n | x
COc1ccc(S(=O)(=O)c2cn(C)c3cc(N4CCOCC4)c(F)cc3c2=O)cc1 | x | x | x | n | n | x
CC(=O)Nc1cc(-c2ccccc2N(C)C)cn2c(-c3cccc(C(F)(F)F)c3)cnc12 | x | x | x | n | n | x
O=c1[nH]ccc2c(S(=O)(=O)N3CCCNCC3)cccc12 | n | n | x | x | x | x
O=C(NC(=S)Nc1ccc(Cl)cc1)c1ccccc1 | 20µM | u | n | n | n | n
O=[N+]([O-])c1ccc(C2Oc3ccccc3C3CC(c4ccccc4)=NN32)s1 (stereo not given) | 11µM | u | 15µM | x | x | 23µM
CC(=O)OC1CCC2(C)C(CCC3(C)C2C(=O)C=C2C4CC(C)(C(=O)OCCN5CCCCC5)CCC4(C)CCC23C)C1(C)C (stereo not given) | n | n | x | x | x | x
SMILES | RORg inh | VP16 counter | MCF10A rereplic | KB-V1 cytotox | KB-3-1 tox | SW480 rerep
O=S(=O)(c1ccc(NC(=S)Nc2ccccc2)cc1)N1CCOCC1 | u | n | n | n | n | n
Cc1nc(-c2ccccn2)nc(N2CCOCC2)c1Cl | n | n | n | n | n | n
O=C(C1=C[C@@H](C2CCCCC2)C[C@@H](OCc2ccc(CO)cc2)O1)N1CCN(Cc2ccccc2)CC1 | u | 13µM | u | u | u | n
CCC1=Nc2cc(C(=O)NCCCOC)ccc2Sc2ccc(Br)cc21 | x | x | x | u | 0.82µM | x
Cc1cc(C)n(C(C)CC(=O)Nc2ccc(Cl)cc2C)n1 (stereo not given) | x | x | x | n | n | x
CCOC(=O)C(NC(=O)c1cccc(Cl)c1)(OCc1ccc(F)cc1)C(F)(F)F (stereo not given) | u | 20µM | n | n | u | n
CN(C)C(=O)c1ccc(-c2nc(NCc3ccccc3)c3ccccc3n2)cc1 | u | n | x | x | x | x
COc1cc(/C=N/Nc2nc(C)cc(C)n2)cc(OC)c1OC | x | x | n | n | n | n
c1ccc(Cn2nnnc2C(c2cccs2)N2CCCCCC2)cc1 (stereo not given) | n | n | n | 16µM | n | n
CCOc1c(Cl)cc(CNCC(O)c2ccccc2)cc1OC (stereo not given) | 7.1µM | u | u | n | u | n
NNC(=O)c1cccc(COc2ccc3c(c2)CCC3)c1 | 3.16µM | 5.01µM | n | n | n | n
COCCCNC(=O)COc1ccc(Br)cc1Cl | n | n | n | 20.6µM | n | n
C=CCc1cccc(CNc2cnc3ccccc3c2)c1O | u | 7.08µM | n | n | n | n
COc1cc(C#N)ccc1OCC(=O)Nc1ccc(C)c(S(=O)(=O)N2CCOCC2)c1 | n | n | n | 8.2µM | n | n
COc1ccc(NC(=S)Nc2cccc(Cl)c2)cc1OC | u | n | n | n | n | n
c1ccc(Nc2nc(N3CCNCC3)nc(N3CCOCC3)n2)cc1 | n | n | u | u | n | u
Cc1ccc(/C(=N/Nc2ncnc3ccccc23)C(=O)O)cc1 | 0.05µM | 0.89µM | n | n | n | 18µM
COCCn1c(SCc2nc3ccccc3c(=O)[nH]2)nc2ccccc2c1=O | n | n | n | u | n | n
Cc1nn(Cc2c(Cl)cccc2Cl)c(C)c1NC(=O)c1sc2ccccc2c1Cl | n | n | 10µM | n | n | u
Cn1cc(-c2nnnn2-c2cccc(C(F)(F)F)c2)c(C(F)(F)F)n1 | 10µM | n[0.365 µM] | n | n | n | n
CC(C)N(C(=O)CSc1ccc(S(=O)(=O)N2CCCCC2)cn1)c1ccccc1 | x | x | 5.8µM | n | u | n
CC1CCN(c2ccccc2NC(=O)c2ccc(F)cc2)CC1 | n | n | u | n | n | n
Cc1ccccc1NC(=O)C(=O)NCCc1c[nH]c2ccccc12 | n | n | n | n | n | n
COc1ccc(C(=O)NNC(=S)NC2CCCCC2)cc1OC | 7.9µM | u | n | n | n | n
O=c1c2ccccc2n(CC(O)CN2CCCCC2)c2ccccc12 (stereo not given) | n | n | 21µM | u | n | 7.3µM
COc1ccccc1-c1nnc(Nc2nc3c(OC)cccc3s2)o1 | 1.6µM | u | u | u | 0.41µM | 2.3µM
